# Test results from PubChem BioAssay (NCATS).
# Some of the results follow. Inconclusive results are not listed. The source made the active and inactive calls. Calls follow the shape of the dose curve; as a rule, active = well fitted cell-killing curve with a large enough effect; inconclusive = small, poorly fitted or top-dose-only effect, or effect the other way; inactive = flat fitted curve, though single readings scatter.
# Assay: qHTS screen for small molecules that inhibit ELG1-dependent DNA repair: Hit Confirmation with MMS Viability (AID 624251);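 also: viability read 16 h after compound addition; nearly all actives have a fitted effect of over 60% in size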
# Details: Cell viability with MMS; series mostly up to 46.1 µM; activity change, negative = viability loss: at the top concentration
# Source text: Cancer cells divide rapidly compared to normal cells in the body. During cell division, cancer cells need to duplicate their genome by DNA replication. The failure of genome duplication leads to cancer cells' death. Therefore, inhibitors of DNA replication could specifically kill cancer cells. Based on this concept, many chemotherapeutic agents were developed and have been used to treat cancer patients. However, there are a limited number of agents available in the clinical setting, and some of those that do exist have low efficacy and severe side effects. Therefore, if we can find the compounds that effectively block DNA replication either by directly damaging DNA or by inhibiting other cellular mechanisms, the options for cancer treatment will be broadened. With this in mind, we developed a quantitative high-throughput ELG1-luciferase reporter gene assay. Small molecules that specifically block ELG1 function in response to DNA damage can be identified by monitoring the suppression of luciferase activity. Since ELG1 defines a pathway for repairing DNA damage, agents blocking ELG1 function can be used to sensitize cancer cells to chemotherapeutic agents whose mechanism of action involves the induction of DNA damage.
# NIH Molecular Libraries Probe Production Network [MLPCN]
# NIH Chemical Genomics Center [NCGC]
# Assay Provider: Kyungjae Myung, NHGRI, NIH
# ELG1-luc HEK293T cells will be seeded in 1536-well plates at a density of 2,000 cells/well. Approximately 5 hours after plating, compounds will be added to the plate by pin tool transfer and MMS will be added by FRD dispenser (final concentration of MMS = 10 µM). 16 hours following the addition of the compounds, cell viability will be measured using Cell Titer Glo.
# % is scaled to controls: 0 for no effect and ±100 for the full control effect; potency is read from the fitted curve at half-maximal effect.
Compound,"activity change, negative = viability loss",Potency
CCOC(=O)c1cccc(NC(=O)C2CCN(c3ncnc4c3nc3n4CCCCC3)CC2)c1,-16.4% (inactive),–
COc1ccc(NC(C)=O)cc1NC(=O)CN1CCN(C2c3ccccc3-c3ccccc32)CC1,2.19% (inactive),–
COc1ccc(-c2nn(-c3ccccc3)cc2/C=C\C(=O)N2CCOCC2)cc1[N+](=O)[O-],10.3% (inactive),–
CC12CCC(C(=O)N3CCN(c4ncccn4)CC3)(c3nc4ccccc4nc31)C2(C)C (stereo unspecified),-11.1% (inactive),–
CCc1ccc(N(CC)c2ncnc3nc[nH]c23)cc1,-7.51% (inactive),–
NC(=O)c1sc2nc3c(c(-c4ccccc4)c2c1N)CCC3,13.6% (inactive),–
Cc1ccc(C)c(S(=O)(=O)N2CCN(c3ncnc4sccc34)CC2)c1,–,2.5 µM (active)
COc1ccc(CSc2nc(N3CCOCC3)c3c(c2C#N)CC(C)(C)OC3)cc1,13.9% (inactive),–
COc1ccc(S(=O)(=O)Nc2ccc3oc(C)c(C(C)=O)c3c2)cc1,–,3.97 µM (active)
OCCCNc1nccc(-c2cc(Nc3cccc(Cl)c3)ncn2)n1,–,2.5 µM (active)
Cc1ccccc1NC(=O)CSc1nc2ccc(Nc3nc(N4CCOCC4)nc(N4CCOCC4)n3)cc2s1,-2.12% (inactive),–
COc1ccc(CNc2ncnc3ccccc23)cc1,–,2.23 µM (active)
Cc1ccc(N(Cc2ccc(C(=O)Nc3ccccc3C(=O)NCc3ccco3)cc2)S(C)(=O)=O)cc1C,-6.33% (inactive),–
CC(=O)c1c(C)n(-c2ccc(C)cc2)c2ccc(O)cc12,7.12% (inactive),–
COc1ccc(NC(=O)C2CCC(CNc3c(N4CCCCC4)c(=O)c3=O)CC2)c(OC)c1 (stereo unspecified),-3.43% (inactive),–
COc1ccc(NS(=O)(=O)c2ccc(Oc3c(C#N)cccc3C#N)cc2)cc1,–,4.45 µM (active)
CC(C)(CNC(=O)c1ccc(Cl)c(S(=O)(=O)N2CCc3ccccc3C2)c1)N1CCOCC1,–,1.99 µM (active)
CN(C)c1ccnc2sc3c(=O)n(Cc4ccccc4)cnc3c12,2.47% (inactive),–
CS(=O)(=O)c1ccc2nc(NC(=O)C3CCCCC3)sc2c1,-2.61% (inactive),–
COc1ccc(NC(=O)c2sc3nc(C)nc(N4CCN(c5ccccn5)CC4)c3c2C)c(OC)c1,-3.03% (inactive),–
Cc1ccc(Nc2nc(N3CCOCC3)nc(N3CCOCC3)n2)cc1Cl,-4.13% (inactive),–
O=C(C1CCCN(S(=O)(=O)c2ccccc2)C1)N1CCN(c2ccc(F)cc2)CC1 (stereo unspecified),–,3.97 µM (active)
Clc1ccc2nc(-c3ccccc3)nc(C(Cl)Cl)c2c1,–,3.97 µM (active)
Cc1cc2oc(=O)cc(CN3CCN(S(=O)(=O)c4cccs4)CC3)c2cc1C(C)C,–,22.3 µM (active)
Nc1nnc(SCC(=O)Nc2ccc3nc(SCC(=O)Nc4ccccc4)sc3c2)s1,–,5.6 µM (active)
COc1ccccc1C(=O)Nc1ccc(C)c(S(=O)(=O)N2CCCCC2)c1,-23.1% (inactive),–
